# Laboratory results as given in publication PMC4336329 (PLoS ONE, 2015).
# About 14,000 (4.5%) of roughly 310,000 compounds showed an effect of 50% or more. The effect is printed as a negative number. Shown is part of a subset that was picked to be rich in strong results.
# Target: human ether-à-go-go-related gene (hERG) potassium channel (human, UniProt Q12809)
# Experiment: primary screen, population patch clamp on CHO cells stably expressing hERG; higher = less effect of the substance
# 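Also: peak tail current of the secondary pulse compared with the same well before compound.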
# human ether-à-go-go-related gene (hERG) potassium channel, sequence (Q12809 whole entry, looked up): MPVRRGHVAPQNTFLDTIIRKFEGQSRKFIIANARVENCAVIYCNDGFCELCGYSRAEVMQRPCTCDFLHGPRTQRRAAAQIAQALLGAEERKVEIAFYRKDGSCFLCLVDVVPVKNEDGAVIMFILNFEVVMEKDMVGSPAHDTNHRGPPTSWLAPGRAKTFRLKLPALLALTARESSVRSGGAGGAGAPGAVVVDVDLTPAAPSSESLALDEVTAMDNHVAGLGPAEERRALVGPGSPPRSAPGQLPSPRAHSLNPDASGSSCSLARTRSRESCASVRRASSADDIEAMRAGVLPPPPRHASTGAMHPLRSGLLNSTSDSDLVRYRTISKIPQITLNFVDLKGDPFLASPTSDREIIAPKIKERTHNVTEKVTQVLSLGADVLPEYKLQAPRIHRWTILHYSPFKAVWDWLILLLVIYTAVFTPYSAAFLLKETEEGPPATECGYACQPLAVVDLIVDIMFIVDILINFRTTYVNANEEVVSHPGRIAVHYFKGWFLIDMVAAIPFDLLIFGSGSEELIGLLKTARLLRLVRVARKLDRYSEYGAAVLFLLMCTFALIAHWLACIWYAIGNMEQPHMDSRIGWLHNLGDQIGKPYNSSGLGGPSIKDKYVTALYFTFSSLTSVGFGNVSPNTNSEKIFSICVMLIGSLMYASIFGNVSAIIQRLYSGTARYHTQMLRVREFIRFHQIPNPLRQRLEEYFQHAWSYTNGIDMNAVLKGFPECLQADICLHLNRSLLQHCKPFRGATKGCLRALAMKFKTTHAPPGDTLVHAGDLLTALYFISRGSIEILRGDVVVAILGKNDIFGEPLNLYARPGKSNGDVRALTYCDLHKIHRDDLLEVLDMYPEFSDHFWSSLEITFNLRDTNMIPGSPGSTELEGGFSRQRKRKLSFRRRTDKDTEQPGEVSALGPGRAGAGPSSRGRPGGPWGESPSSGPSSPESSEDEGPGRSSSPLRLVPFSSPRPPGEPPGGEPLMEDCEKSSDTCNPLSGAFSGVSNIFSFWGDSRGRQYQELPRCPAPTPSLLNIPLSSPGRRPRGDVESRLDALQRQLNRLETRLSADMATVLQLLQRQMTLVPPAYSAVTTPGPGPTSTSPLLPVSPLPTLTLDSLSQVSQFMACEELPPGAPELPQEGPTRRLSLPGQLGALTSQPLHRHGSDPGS
row,SMILES,"hERG current change (%, negative = inhibition) at 10uM [%]"
1,Cc1cccc(-c2nnn(Cc3nnc(NC(=O)c4ccccc4)s3)n2)c1,4.02
2,C/C(CC(=O)Nc1ccc2c(c1)OCCO2)=N\NC(=O)c1ccc([N+](=O)[O-])cc1Cl,-5.37
3,COc1ccc(-c2ccc(=O)n(CC(=O)Nc3nnc(C(C)C)s3)n2)cc1OC,11.9
4,CCOC(=O)c1c(CNc2ccncc2)n(C)c2cc(Br)c(O)cc12.Cl,18.8
5,Cc1n[nH]c(=O)c2c(NC(=O)CSc3nc4ccccc4c(=O)n3CCCO)oc(C)c12,-21.2
6,CCSc1nnc(NC(=O)C2Cc3ccccc3CN2C(=O)c2ccco2)s1 (centres unmarked),-10.3
7,COc1cccc(C2C(=O)N(C3CCCCC3)CC(=O)N2Cc2ccc(F)cc2)c1 (centres unmarked),-43.8
8,OC1(c2ccc(F)cc2)CCN(Cc2cccnc2)CC1,4.22
9,COC(C(=O)Nc1ccnn1C1CCN(Cc2nccs2)CC1)c1ccccc1 (centres unmarked),0.847
10,O=C(CSc1nccc(=O)[nH]1)N1N=C2/C(=C/c3ccco3)CCCC2C1c1ccco1 (centres unmarked),17.4
11,O=C(Cc1cccs1)N=Nc1c(O)[nH]c2ccccc12,7.07
12,CCN1CCN(S(=O)(=O)c2ccc(C(=O)Nc3sc4c(c3C(N)=O)CCN(CC)C4)cc2)CC1,12.4
13,CCOc1ccccc1NC(=O)C1CCN(c2ccc(S(=O)(=O)N3CCCC3)cc2)CC1,-6.65
14,Cc1ccc(CN2CCN(Cc3cccn3-c3nccs3)CC2CCO)cc1 (centres unmarked),-77.3
15,Cc1nc2cc(NCc3nc4ccccc4n3Cc3ccccc3)ccc2n1C,-82
16,COc1ccc(-c2cc(-c3ccc(O)cc3)nc(N)c2C#N)cc1,3.91
17,CCCCOc1cc(C)nc(NCc2ccccc2)n1,5.5
18,Cc1cccc(NC(=O)CN2CCN(CC(=O)NCc3ccc(Cl)cc3Cl)CC2)c1C,-18.2
19,NC(=O)CSc1nnc(-c2ccccn2)n1Cc1ccco1,4.36
20,O=S(=O)(Cc1ccccc1)NCCc1cccc(Cl)c1,-5.57
21,O=C(O)C(=O)O.c1ccc(COc2ccc(OCCCCN3CCCC3)cc2)cc1,-64
22,C#CCN(C(=O)c1ccc(OC2CCN(Cc3ccccn3)CC2)cc1)C1CCCCC1,-39.6

row,SMILES,"hERG current change (%, negative = inhibition) at 10uM [%]"
1,O=C(Nc1ccccc1N1CCN(C(=O)c2ccc(Cl)cc2)CC1)c1cccnc1,-73.2
2,O=C1NC(=O)C(=Cc2ccc(N3CCN(C(=O)c4ccccc4)CC3)c([N+](=O)[O-])c2)C(=O)N1,-67.1
3,CNC(=S)N/N=C/c1cc(C)ccc1C,20.7
4,CCOC(=O)N1CCN(C(=O)CSc2nnc(-c3ccccc3OC)o2)CC1,-12.9
5,COc1ccc(-n2nc3c(c2NC(=O)c2ccc(Br)cc2)CS(=O)C3)cc1 (centres unmarked),-50.8
6,CCCOP(=O)(c1ccc(N(C)C)cc1)C(O)c1cc(OC)ccc1OC (centres unmarked),0.331
7,Cc1cccnc1NC(=O)CNC(=O)c1cccs1,-8.89
8,Cc1cc(C)c(S(=O)(=O)Nc2ncn[nH]2)cc1C,42.8
9,COc1cc(/C=C/c2ccc3cccc(OC)c3n2)c(O)c([N+](=O)[O-])c1,9.97
10,COc1ccccc1CNC(=O)CN(C)Cc1ccc(SC)cc1,-50.8
11,CCOC(=O)C1(CC2CCCCO2)CCN(Cc2nc3ccccc3nc2C)CC1 (centres unmarked),-21.2
12,Nc1cccc(-n2cccc2)c1,18.5
13,CCN(CC)S(=O)(=O)c1ccc(OC)c(NS(=O)(=O)c2ccc(F)cc2)c1,-10.5
14,CN1CCN(c2ccccc2NC(=O)C(Cc2ccccc2)n2cccc2)CC1 (centres unmarked),-65.6
15,Cn1c(=O)n(C)c2cc([N+](=O)[O-])c(N3CCN(C(=O)c4cccc(F)c4)CC3)cc21,-32.7
16,CCOc1ccc2nc(N3CCCC(C(=O)NCCCN4CC(C)CC(C)C4)C3)sc2c1 (centres unmarked),-48.8
17,COc1ccc(N2C(=O)C3CCCN3C2c2cc(OC)c(OC)cc2OC)cc1 (centres unmarked),-4.23
18,COc1ccc(OC)c(CN2CCN(c3ccccc3OC)CC2)c1,-32.7
19,COc1ccc(-c2[nH]ncc2CN2CCC(O)(c3ccc(Cl)cc3)CC2)cc1,-71.8
20,C/C(=N/NC(=O)CNS(=O)(=O)c1ccc(C)cc1)c1cccc([N+](=O)[O-])c1,14.5
21,CCCCCOc1ccc(Br)cc1/C(C)=N/NC1=NCCN1,-70.1
22,c1ccc(CNc2nc3ccccc3n3cnnc23)nc1,0.696
